Results on 15 compounds are retold here after PubChem BioAssay (NCI).

This is part of a sample that, as a whole, favours compounds with a hit. Of some 83,000 tested, about 20% had one in any assay.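 Method: cells in 96-well plates; compound added at one concentration; 48 h incubation; percent growth measured; values under 10 scored active.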 Values without a mark were called inactive. The source made the active and inactive calls.

Test in all cases: NCI-60 one-dose screen, 48 h (100 = growth as untreated, 0 = no growth, -100 = all killed)
Holding throughout (details): 10 µM

For test [1], the system named is SK-MEL-2 melanoma.
Test [2] has as its system EKVX NSCLC.
Test [3] deals with SN12C renal.
Test [4] deals with TK-10 renal.
For test [5], the system named is ACHN renal.
For test [6], the system named is CAKI-1 renal.
In test [7] the test system is A498 renal.
The subject of test [8] is MOLT-4 leukemia.
Test [9] concerns CCRF-CEM leukemia.
Test [10] concerns UO-31 renal.

In the case of `CC(C)(C)OC(=O)CN1CCc2c(sc3ncnc(N/N=C/c4cccc5ccccc45)c23)C1`, the growth was 71.1% in test [1]; 2.48% (active) in test [2]; 48.4% in test [3]; 50.5% in test [4]; 15.7% in [5]; 35.1% in test [6]. Moreover, the growth is 52.4% in [7] and 9.27% (active) in [8].

On to `O=C(O)Cc1ccc(O)c(O)c1`, for which the growth in test [1] was 109%; in test [2], 89.4%; in test [3], 99.4%; in test [4], 112%; in test [5], 108%; in [6], 99.5%. In addition, the growth in [9] was -24.1% (active); in test [8], 98.6%.

Take `OC(CCN1CCCC1)(c1ccccc1)C1CCCCC1` (centres undefined): the growth in [1] was 111%; in [2], 97.5%; in test [3], 95.9%; in test [4] it was 108%; in test [5], 94.7%; in test [6], 95.7%. In addition, the figures for the growth in test [7] and in test [8] were 116% and 109%, respectively.

On to `C=C(C)[C@@H]1CC[C@]2(COCCC#N)CC[C@]3(C)[C@H](CC[C@@H]4[C@@]5(C)Cc6c([nH]c7ccccc67)C(C)(C)[C@@H]5CC[C@]43C)[C@@H]12`, for which the growth in [1] is 110%; in test [2], 116%; in test [3] it was 98.7%; in test [4], 100%; in [5] it was 95.2%; in [7], 106%. In addition, the growth in test [8] is 86.1%.

In the case of `COc1ccc2nc3cc(Cl)ccc3c(N)c2c1`, the growth in [1] is -71.2% (active); in test [3], -80.3% (active); in test [10] it was -74% (active); in test [4] it was -68.7% (active); in [5], -99.5% (active); in test [6], -55.6% (active). The growth in [9] is -5.6% (active); in test [8], -55.4% (active).

As for `COc1cccc2ccc(CC(O)(c3ccccc3)c3ccccc3)nc12`, the growth in [1] was 85.1%; in test [3] it was 93.8%; in test [10], 59.8%; in [4], 128%; in test [5], 84.3%; in [6] it was 87.2%. For the same compound, the growth in test [7] was 102%; in test [9], 95.7%; in test [8] it was 88.6%.

As for `CC(C)(C)c1nn(-c2ccccc2)c2c1CC1(CN2Cc2ccc(Cl)cc2)C(=O)c2ccccc2C1=O`, the growth in test [1] was 92.4%; in test [3], 86.1%; in test [10] it was 99.6%; in test [4] it was 99.3%; in test [5] it was 98.9%; in test [9], 66.2%.

As for `Cc1cc(SC#N)cc(C(C)(C)C)c1O`, the growth in test [1] was 82.2%; in test [2] it was 102%; in test [10], 93.6%; in test [4] it was 108%; in [5], 101%; in test [6] it was 96.4%. Also, the growth in test [7] was 86.1%; in test [9], 86.4%; in [8], 66.9%.

With `Clc1ccc(Cc2ccncc2)cc1`, the growth in test [1] was 121%; in test [2], 101%; in [3], 95.4%; in [4], 130%; in [6], 130%; in test [7], 104%. The results for the growth in test [9] and in test [8] were 104% and 114%, respectively.

As to `O=C1c2c(c(=O)[nH]c3ccccc23)CCN1Cc1ccccc1`, the growth is 127% in test [1]; 92.4% in test [2]; 97.4% in test [3]; 119% in test [4]; 91.8% in [5]; 110% in test [7]. Further, the growth in [9] was 100%; in test [8], 105%.

In the case of `NS(=O)(=O)c1ccc(Br)cc1`, the growth in [1] is 101%; in [2] it was 90.3%; in test [10], 97.1%; in test [4], 90.4%; in test [5] it was 107%; in test [7], 115%. Besides, the growth in test [9] is 104%; in test [8], 92.7%.

For the compound `O=C1CC(SC(=S)C2CCCC2=O)C(=O)N1` (centres undefined), the growth was 96.9% in test [1]; 99.3% in [3]; 92.3% in test [10]; 108% in test [4]; 103% in [5]; 102% in test [6]. The results for the growth in test [7], in [9] and in test [8] were 100%, 101% and 96.5%, respectively.

In the case of `CC(=O)Nc1cc2c(cc1Cl)Cc1cc(Cl)ccc1-2`, the growth was 103% in [1]; 12% in test [2]; 65.4% in test [10]; 86.4% in test [4]; 88.2% in [5]; 75.6% in [6]. Further, in test [8], the growth was 103%.

Consider `COc1ccc(/C=c2\sc3n(c2=O)C(c2cc(OC)c(OC)c(OC)c2)C=C(c2ccc(OC)c(OC)c2)N=3)cc1OC` (centres undefined), for which the growth in test [1] was 106%; in test [2], 101%; in [3], 93.9%; in test [4], 105%; in test [7], 94.5%; in test [9], 64.4%. For the same compound, in test [8], the growth was 79.5%.

With `COc1ccc2c(c1)C(=O)/C(=C/c1ncc([N+](=O)[O-])n1C)O2`, the growth was -52.1% (active) in test [1]; -11.5% (active) in [3]; -46.4% (active) in test [10]; -37.9% (active) in test [4]; 9.55% (active) in test [5]; -21.6% (active) in test [6]. Moreover, the growth in test [7] was -35.5% (active); in test [9], 95.1%; in test [8] it was -5.94% (active).
